Our source for the growth values is PubChem BioAssay (NCI).

This is part of a sample that, as a whole, favours compounds with a hit. Of some 83,000 tested, about 20% had one in any assay.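 Cells were grown in 96-well plates and exposed to the test compound at a single concentration for 48 hours; results are reported as percent growth, with values below 10 considered active.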 Active and inactive are the calls of the source.

The test system of the first assay is MDA-MB-435 melanoma. In words: NCI-60 one-dose screen, 48 h (100 = growth as untreated, 0 = no growth, -100 = all killed). The note with it: 10 µM unless noted.
`O=C1N=c2cc3c(cc2=C/C1=C/c1sc(=S)n(CCc2ccc(O)cc2)c1O)OCCO3`: the growth was 61.1% (inactive).

Turning to `COc1ccc(CN2C(=O)C(Cl)=C(Nc3cccc(C(F)(F)F)c3)C2=O)cc1`, the growth was 25.5% (inactive).

Consider `O=C1C=C[C@]2(C[C@@H](c3cccc(C(F)(F)F)c3)O[C@@H](c3cccc(C(F)(F)F)c3)O2)O1`, for which the growth is -74.7% (active).

As to `Clc1cc(Cl)cc(Nc2ccc3cc(OCCCN4CCOCC4)ccc3n2)c1`, the growth was 34.1% (inactive).

Consider `CC(=O)OC1CCC2(C)C(=CC3C4CCC(=O)C4(C)CCC32)C1` (stereo not drawn), for which the growth is 116% (inactive).

`COc1cc(C2NC(=O)c3ccccc3N2)ccc1OCCCCCOc1c(OC)cc(C2=NOC(c3cc(OC)c(OC)c(OC)c3)C2)cc1OC` (stereo not drawn): the growth is 23.3% (inactive).

Consider `O=C(N/N=C/c1ccncc1)c1ccc(C(F)(F)F)nc1Nc1cccc(C(F)(F)F)c1`, for which the growth is 36.4% (inactive).

For the molecule `C[C@@]1(CCC#N)[C@H]2CC[C@@H]3[C@H]4[C@H](C(=O)/C=C/c5cccnc5)CC[C@]4(C#N)CC[C@@]3(C)[C@]2(C)CC[C@H]1C(=O)/C=C/c1cccnc1`, the growth is 34% (inactive).

Take `Cc1ccc(NCCN(C)C)c2c(=O)c3ccccc3sc12`: the growth was 13.2% (inactive).

As to `COc1ccccc1NC(=O)N/C(N)=N/c1nc2ccccc2s1`, the growth is -18.6% (active).

As to `COC(=O)CCC1=C(C)C2=NC1=CC1=NC(=CC3=NC(=Cc4[nH]c(/c(=C(/C)O)c4C)=C2)C(C(C)=O)=C3C)C(C)=C1CCC(=O)OC`, the growth is 108% (inactive).

As to `Oc1ccc(CN2CCC(N3CCOCC3)CC2)c2cccnc12`, the growth is 16.3% (inactive).

With `C#Cc1cccc(NC(=O)c2ccc(NC(=O)CCl)cc2)c1`, the growth was -4.26% [8.25 µM] (active).

As for `Cc1c(C(=O)NC(Cc2ccccc2)C(O)C(=O)NCc2ccc(F)cc2)[nH]c2ccccc2c1=O` (stereo not drawn), the growth is 101% (inactive).

As for `Cc1ccc2nc(NC(=O)CSc3nc(Nc4ccc([N+](=O)[O-])cc4)c(C#N)c(-c4ccccc4)n3)sc2c1`, the growth was 107% (inactive).

With `CCN1C(=O)N(CC)C2Nn3c(s/c(=C4\C(=O)N(C)c5ccccc54)c3=O)=NC21` (stereo not drawn), the growth was -59.6% (active).

Take `C=CCSc1nc2ccccc2cc1/C=N/O`: the growth was 95.1% (inactive).

As for `C=C(C)[C@@H]1CC[C@]2(C)[C@H](CC=C3[C@@H]4CC(C)(C)CC[C@]4(C(N)=O)CC[C@]32C)[C@@]1(C)CCC#N`, the growth was 17.7% (inactive).

Regarding `CCOC(=O)C/C(C)=N\NC(=O)c1ccncc1`, the growth is 91.7% (inactive).

Take `O=C(/C=C/c1ccc(Cl)nc1)c1ccc(Cl)cc1Cl`: the growth was 89.9% (inactive).

For `COC(=O)[C@]12CC[C@@H](C)[C@H](C)[C@@H]1C1=CC[C@@H]3[C@@]4(C)C(C=O)=C[C@@](C)(COC(=O)c5ccco5)C4=CC[C@@]3(C)[C@]1(C)CC2`, the growth was -22.3% (active).

`CC(C)(C)C(CCc1ccc(Cl)cc1)N1CCN(C2CCCCC2)CC1` (stereo not drawn): the growth is 39.2% (inactive).

As to `O=C(Nc1ccc(-n2cc(-c3ccncc3)c(-c3ccc(Cl)c(O)c3)n2)cc1)N1CCOCC1`, the growth is 104% (inactive).

In the case of `COc1nc(N(C)O)nc(N(C)O)n1`, the growth was 49.8% (inactive).

As for `O=c1[nH]ccc2nc(N3CCC(O)CC3)nc(Nc3ccc(N4CCOCC4)cc3)c12`, the growth was 40.6% (inactive).

A further assay concerns SW-620 colon. Described as above. The note with it: 10 µM unless noted.
For `Cc1nn(-c2ccccc2)c(Cl)c1/C=C(/NC(=O)c1ccccc1)c1nc2ccccc2[nH]1`, the growth is 105% (inactive).

For the molecule `Cc1ccc(-c2c(-c3ccccc3)c(=O)oc3ccc(C)cc23)cc1`, the growth was 99.5% (inactive).

As to `CC1(c2ccccc2)NC(=O)N(NC(=O)CSc2nc(-c3cccs3)nc3ccccc23)C1=O` (stereo not drawn), the growth is 109% (inactive).

Consider `C(=N\Nc1ncc(-c2cc3cc4c(cc3o2)OCO4)s1)/c1ccco1`, for which the growth is 2.26% (active).

For the molecule `O=C1/C(=C\c2cccnc2)SC(=S)N1CCc1ccc(O)cc1`, the growth was 44.4% (inactive).

As for `CC1(C)CC[C@]2(C(=O)N3CCOCC3)CC[C@]3(C)C(=CC[C@@H]4[C@@]5(C)CC[C@H](OC(=O)c6cccnc6)C(C)(C)[C@@H]5CC[C@]43C)[C@@H]2C1`, the growth was 45.4% (inactive).

Turning to `COC(=O)[C@]12CC[C@@H](C)[C@H](C)[C@@H]1C1=CC[C@@H]3[C@@]4(C)C(C=O)=C[C@@](C)(COC(=O)c5ccco5)[C@@H]4C(=O)C[C@@]3(C)[C@]1(C)CC2`, the growth is 31.4% (inactive).

Turning to `O=C(COc1ccc(/C=C2\Oc3ccccc3C2=O)cc1)Nc1nc2c(s1)CCCC2`, the growth was 65.5% (inactive).

As for `Cn1cc(-c2csc(-c3ccccc3)n2)c2cccnc21`, the growth was -34.1% [100 µM] (active).

As for `CCOP(=O)(OCC)C1CP(=O)(c2ccccc2)CC(C)=C1Cl` (stereo not drawn), the growth is 105% (inactive).

On to `S=C(Cc1ccc2c(c1)CCCC2)N1CCOCC1`, for which the growth is 114% (inactive).

With `CN1C(=O)N(C)C2C1NN=c1s/c(=C\c3ccccc3)c(=O)n12` (stereo not drawn), the growth is 21.7% (inactive).

With `Cc1ccc(C(=O)CSc2nc(-c3ccc(Br)cc3)c(C#N)c(=O)[nH]2)cc1`, the growth is 92.2% (inactive).

On to `O=C1N=c2cc3c(cc2=C/C1=C/c1sc(=S)n(CCc2ccc(O)cc2)c1O)OCCO3`, for which the growth is 5.91% (active).

With `COc1ccc(CN2C(=O)C(Cl)=C(Nc3cccc(C(F)(F)F)c3)C2=O)cc1`, the growth is 28.8% (inactive).

In the case of `O=C1C=C[C@]2(C[C@@H](c3cccc(C(F)(F)F)c3)O[C@@H](c3cccc(C(F)(F)F)c3)O2)O1`, the growth was -48.1% (active).

With `Clc1cc(Cl)cc(Nc2ccc3cc(OCCCN4CCOCC4)ccc3n2)c1`, the growth is -8.79% (active).

In the case of `CC(=O)OC1CCC2(C)C(=CC3C4CCC(=O)C4(C)CCC32)C1` (stereo not drawn), the growth was 104% (inactive).

Regarding `COc1cc(C2NC(=O)c3ccccc3N2)ccc1OCCCCCOc1c(OC)cc(C2=NOC(c3cc(OC)c(OC)c(OC)c3)C2)cc1OC` (stereo not drawn), the growth was 92.8% (inactive).

Take `O=C(N/N=C/c1ccncc1)c1ccc(C(F)(F)F)nc1Nc1cccc(C(F)(F)F)c1`: the growth was 14.8% (inactive).

`C[C@@]1(CCC#N)[C@H]2CC[C@@H]3[C@H]4[C@H](C(=O)/C=C/c5cccnc5)CC[C@]4(C#N)CC[C@@]3(C)[C@]2(C)CC[C@H]1C(=O)/C=C/c1cccnc1`: the growth is 37.2% (inactive).

Take `Cc1ccc(NCCN(C)C)c2c(=O)c3ccccc3sc12`: the growth is 8.96% (active).

On to `COc1ccccc1NC(=O)N/C(N)=N/c1nc2ccccc2s1`, for which the growth was 25.6% (inactive).

`COC(=O)CCC1=C(C)C2=NC1=CC1=NC(=CC3=NC(=Cc4[nH]c(/c(=C(/C)O)c4C)=C2)C(C(C)=O)=C3C)C(C)=C1CCC(=O)OC`: the growth was 103% (inactive).

Take `Oc1ccc(CN2CCC(N3CCOCC3)CC2)c2cccnc12`: the growth is 22% (inactive).

For `C#Cc1cccc(NC(=O)c2ccc(NC(=O)CCl)cc2)c1`, the growth was -75.5% [8.25 µM] (active).

As for `Cc1c(C(=O)NC(Cc2ccccc2)C(O)C(=O)NCc2ccc(F)cc2)[nH]c2ccccc2c1=O` (stereo not drawn), the growth was 114% (inactive).

As for `Cc1ccc2nc(NC(=O)CSc3nc(Nc4ccc([N+](=O)[O-])cc4)c(C#N)c(-c4ccccc4)n3)sc2c1`, the growth is 105% (inactive).

As for `CCN1C(=O)N(CC)C2Nn3c(s/c(=C4\C(=O)N(C)c5ccccc54)c3=O)=NC21` (stereo not drawn), the growth is 26.3% (inactive).

Turning to `C=CCSc1nc2ccccc2cc1/C=N/O`, the growth was 87% (inactive).

Regarding `C=C(C)[C@@H]1CC[C@]2(C)[C@H](CC=C3[C@@H]4CC(C)(C)CC[C@]4(C(N)=O)CC[C@]32C)[C@@]1(C)CCC#N`, the growth is 22.1% (inactive).

In the case of `CCOC(=O)C/C(C)=N\NC(=O)c1ccncc1`, the growth was 107% (inactive).

Take `O=C(/C=C/c1ccc(Cl)nc1)c1ccc(Cl)cc1Cl`: the growth is -33.2% (active).

On to `COC(=O)[C@]12CC[C@@H](C)[C@H](C)[C@@H]1C1=CC[C@@H]3[C@@]4(C)C(C=O)=C[C@@](C)(COC(=O)c5ccco5)C4=CC[C@@]3(C)[C@]1(C)CC2`, for which the growth is -7.67% (active).

With `CC(C)(C)C(CCc1ccc(Cl)cc1)N1CCN(C2CCCCC2)CC1` (stereo not drawn), the growth was 35% (inactive).

As for `O=C(Nc1ccc(-n2cc(-c3ccncc3)c(-c3ccc(Cl)c(O)c3)n2)cc1)N1CCOCC1`, the growth is 113% (inactive).

Regarding `COc1nc(N(C)O)nc(N(C)O)n1`, the growth is 34.6% (inactive).

Regarding `O=c1[nH]ccc2nc(N3CCC(O)CC3)nc(Nc3ccc(N4CCOCC4)cc3)c12`, the growth is 39.6% (inactive).
